Experimental data taken from ChEMBL document CHEMBL3988442, “University of Dundee, Small-Polar-MMV Screening Library” (2021).
For some assays here: Entries with a potency or affinity are not part of this list.

Key:
Set-up in all cases: scale not given: direction of the effect not stated beside the values
[1] = molecular target: Protein translocase subunit SecA (Escherichia coli (strain K12)) (UniProt P10408); assay: Assay to Identify E. coli SecA ATPase Inhibitors; assay type: functional; conditions: 30 µM
[2] = molecular target: T1, Ubiquitin-activating enzyme e1, putative (Leishmania donovani (strain BPK282A1)) (UniProt E9BSI1); assay: Leishmania donovani Ubiquitin Activating Enzyme (LdE1); assay type: functional; conditions: 30 µM
T1 sequence (whole entry): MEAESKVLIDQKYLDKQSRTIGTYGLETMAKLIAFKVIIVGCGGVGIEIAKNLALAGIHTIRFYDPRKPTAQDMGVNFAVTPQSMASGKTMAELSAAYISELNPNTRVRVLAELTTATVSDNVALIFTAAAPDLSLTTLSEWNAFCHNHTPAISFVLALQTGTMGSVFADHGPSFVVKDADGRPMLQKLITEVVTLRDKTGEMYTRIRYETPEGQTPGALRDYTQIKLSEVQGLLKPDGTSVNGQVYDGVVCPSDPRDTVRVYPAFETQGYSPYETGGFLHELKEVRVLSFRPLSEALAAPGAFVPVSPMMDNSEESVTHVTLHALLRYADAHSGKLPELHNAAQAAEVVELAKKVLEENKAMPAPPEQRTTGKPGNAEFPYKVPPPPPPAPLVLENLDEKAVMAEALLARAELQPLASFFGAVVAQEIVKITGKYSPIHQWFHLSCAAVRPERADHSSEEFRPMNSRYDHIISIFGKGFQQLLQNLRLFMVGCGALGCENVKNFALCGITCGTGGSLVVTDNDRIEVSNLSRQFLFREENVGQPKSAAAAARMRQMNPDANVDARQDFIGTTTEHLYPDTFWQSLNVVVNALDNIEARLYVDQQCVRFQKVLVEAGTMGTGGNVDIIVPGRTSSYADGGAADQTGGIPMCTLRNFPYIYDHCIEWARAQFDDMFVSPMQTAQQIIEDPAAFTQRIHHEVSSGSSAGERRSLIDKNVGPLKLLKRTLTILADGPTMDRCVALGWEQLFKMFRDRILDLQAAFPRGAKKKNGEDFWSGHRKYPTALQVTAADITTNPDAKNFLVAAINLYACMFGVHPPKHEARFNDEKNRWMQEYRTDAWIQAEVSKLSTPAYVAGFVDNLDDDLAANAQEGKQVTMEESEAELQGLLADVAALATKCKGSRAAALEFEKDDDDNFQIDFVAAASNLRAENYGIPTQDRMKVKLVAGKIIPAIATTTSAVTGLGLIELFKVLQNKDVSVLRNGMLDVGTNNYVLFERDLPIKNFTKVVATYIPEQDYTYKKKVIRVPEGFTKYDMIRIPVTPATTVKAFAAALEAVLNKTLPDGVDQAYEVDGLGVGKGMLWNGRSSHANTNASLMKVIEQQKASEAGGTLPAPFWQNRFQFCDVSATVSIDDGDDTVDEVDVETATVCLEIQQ

[3] = molecular target: AMP-activated protein kinase, AMPK (Homo sapiens) (UniProt P54646+O43741+P54619+Q9UGJ0+Q9Y478+Q13131+Q9UGI9); assay: AMP-dependent Kinase enzyme assay. An in vitro enzyme assay that detects ADP turnover that is directly proportional to AMPK activity. This uses naive AMPK that is activated during the assay with MK-8722; assay type: functional; conditions: 30 µM
[4] = molecular target: Sialic acid-binding Ig-like lectin 9 (Homo sapiens) (UniProt Q9Y336); assay: Hs-Siglec9 ALPHAscreen SOP 20170721; conditions: 10 µM
Trypanosoma cruzi = assay: Trypanosoma cruzi phosphomannomutase and mannose-1-phosphate guanylyltransferase assay; assay type: functional; conditions: 10 µM
[5] = molecular target: T2, Arginase-2, mitochondrial (Homo sapiens) (UniProt P78540); assay: in vitro enzyme assay to detect the production of urea directly proportional to the activity of Arginase II; assay type: functional; conditions: 33.3 µM; note: in the data most compounds retested in dose-response had high values
T2 sequence (whole entry): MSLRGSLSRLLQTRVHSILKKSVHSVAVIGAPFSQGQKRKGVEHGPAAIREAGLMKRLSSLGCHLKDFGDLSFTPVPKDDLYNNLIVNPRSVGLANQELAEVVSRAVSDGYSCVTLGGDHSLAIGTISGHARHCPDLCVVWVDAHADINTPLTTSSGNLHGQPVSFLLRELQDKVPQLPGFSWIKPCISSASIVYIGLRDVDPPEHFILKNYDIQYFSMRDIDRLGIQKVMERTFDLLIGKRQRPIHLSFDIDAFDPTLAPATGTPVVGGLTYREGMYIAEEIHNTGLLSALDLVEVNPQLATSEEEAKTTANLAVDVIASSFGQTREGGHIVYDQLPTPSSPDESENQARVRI

[6] = molecular target: T3, Proteasome subunit beta (Trypanosoma cruzi) (UniProt O96673); assay: Trypanosoma cruzi proteasome chymotrypsin-like activity (TcProtChymo) assay.; note: in the data most compounds retested in dose-response had high values; assay type: functional; conditions: 9.37 µM
T3 sequence (whole entry): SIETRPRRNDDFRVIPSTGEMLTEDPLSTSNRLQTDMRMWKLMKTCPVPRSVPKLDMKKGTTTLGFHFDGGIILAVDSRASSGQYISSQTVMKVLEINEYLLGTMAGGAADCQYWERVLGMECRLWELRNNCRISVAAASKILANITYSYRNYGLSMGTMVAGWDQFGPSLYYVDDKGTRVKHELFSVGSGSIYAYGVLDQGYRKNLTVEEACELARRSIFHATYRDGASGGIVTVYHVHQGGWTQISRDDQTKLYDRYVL

Homo sapiens = organism: Homo sapiens; assay: To identify inhibition of the IFN signalling (Jak-Stat) pathway via expression of an eGFP reporter gene under the control of an IFN-stimulated response element (ISRE) containing MxA promoter.; assay type: functional; conditions: 30 µM
[7] = molecular target: T4, Tyrosyl-tRNA synthetase, putative (Trypanosoma cruzi (strain CL Brener)) (UniProt Q4DSP6); assay: Trypanosoma cruzi tyrosyl tRNA synthetase (TcYRS) _High Tyrosine SOP; assay type: functional; conditions: 30 µM; note: in the data most compounds retested in dose-response had high values
T4 sequence (whole entry): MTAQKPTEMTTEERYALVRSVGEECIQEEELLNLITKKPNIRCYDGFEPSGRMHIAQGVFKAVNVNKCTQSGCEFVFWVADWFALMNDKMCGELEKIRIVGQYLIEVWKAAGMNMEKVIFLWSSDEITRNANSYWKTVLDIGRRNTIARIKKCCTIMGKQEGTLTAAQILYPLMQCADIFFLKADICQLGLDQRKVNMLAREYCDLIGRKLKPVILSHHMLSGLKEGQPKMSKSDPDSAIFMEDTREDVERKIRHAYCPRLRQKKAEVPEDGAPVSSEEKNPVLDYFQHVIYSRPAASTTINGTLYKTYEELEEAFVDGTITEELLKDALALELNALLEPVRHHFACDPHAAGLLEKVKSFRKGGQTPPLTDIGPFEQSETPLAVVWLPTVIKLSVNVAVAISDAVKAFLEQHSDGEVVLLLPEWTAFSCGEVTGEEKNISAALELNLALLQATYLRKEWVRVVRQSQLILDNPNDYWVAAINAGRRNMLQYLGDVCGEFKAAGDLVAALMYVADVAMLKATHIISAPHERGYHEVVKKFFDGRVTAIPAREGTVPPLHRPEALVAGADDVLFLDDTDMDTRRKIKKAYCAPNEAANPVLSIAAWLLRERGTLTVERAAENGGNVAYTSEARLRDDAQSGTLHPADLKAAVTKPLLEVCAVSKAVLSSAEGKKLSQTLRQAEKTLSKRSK

[8] = molecular target: T4, Tyrosyl-tRNA synthetase, putative (Trypanosoma cruzi (strain CL Brener)); assay: Trypanosoma cruzi tyrosyl tRNA synthetase (TcYRS) SOP; assay type: functional; conditions: 30 µM
[9] = molecular target: Chromo domain-containing protein 1 (Saccharomyces cerevisiae (strain ATCC 204508 / S288c) (Baker's yeast)) (UniProt P32657); assay: ScCHD-1 Enzyme Inhibition Assay; assay type: functional; conditions: 30 µM; note: in the data most compounds retested in dose-response had high values
Chain of Chromo domain-containing protein 1 (Saccharomyces cerevisiae (strain ATCC 204508 / S288c) (Baker's yeast)) (P32657 whole entry, the tested form may be a part): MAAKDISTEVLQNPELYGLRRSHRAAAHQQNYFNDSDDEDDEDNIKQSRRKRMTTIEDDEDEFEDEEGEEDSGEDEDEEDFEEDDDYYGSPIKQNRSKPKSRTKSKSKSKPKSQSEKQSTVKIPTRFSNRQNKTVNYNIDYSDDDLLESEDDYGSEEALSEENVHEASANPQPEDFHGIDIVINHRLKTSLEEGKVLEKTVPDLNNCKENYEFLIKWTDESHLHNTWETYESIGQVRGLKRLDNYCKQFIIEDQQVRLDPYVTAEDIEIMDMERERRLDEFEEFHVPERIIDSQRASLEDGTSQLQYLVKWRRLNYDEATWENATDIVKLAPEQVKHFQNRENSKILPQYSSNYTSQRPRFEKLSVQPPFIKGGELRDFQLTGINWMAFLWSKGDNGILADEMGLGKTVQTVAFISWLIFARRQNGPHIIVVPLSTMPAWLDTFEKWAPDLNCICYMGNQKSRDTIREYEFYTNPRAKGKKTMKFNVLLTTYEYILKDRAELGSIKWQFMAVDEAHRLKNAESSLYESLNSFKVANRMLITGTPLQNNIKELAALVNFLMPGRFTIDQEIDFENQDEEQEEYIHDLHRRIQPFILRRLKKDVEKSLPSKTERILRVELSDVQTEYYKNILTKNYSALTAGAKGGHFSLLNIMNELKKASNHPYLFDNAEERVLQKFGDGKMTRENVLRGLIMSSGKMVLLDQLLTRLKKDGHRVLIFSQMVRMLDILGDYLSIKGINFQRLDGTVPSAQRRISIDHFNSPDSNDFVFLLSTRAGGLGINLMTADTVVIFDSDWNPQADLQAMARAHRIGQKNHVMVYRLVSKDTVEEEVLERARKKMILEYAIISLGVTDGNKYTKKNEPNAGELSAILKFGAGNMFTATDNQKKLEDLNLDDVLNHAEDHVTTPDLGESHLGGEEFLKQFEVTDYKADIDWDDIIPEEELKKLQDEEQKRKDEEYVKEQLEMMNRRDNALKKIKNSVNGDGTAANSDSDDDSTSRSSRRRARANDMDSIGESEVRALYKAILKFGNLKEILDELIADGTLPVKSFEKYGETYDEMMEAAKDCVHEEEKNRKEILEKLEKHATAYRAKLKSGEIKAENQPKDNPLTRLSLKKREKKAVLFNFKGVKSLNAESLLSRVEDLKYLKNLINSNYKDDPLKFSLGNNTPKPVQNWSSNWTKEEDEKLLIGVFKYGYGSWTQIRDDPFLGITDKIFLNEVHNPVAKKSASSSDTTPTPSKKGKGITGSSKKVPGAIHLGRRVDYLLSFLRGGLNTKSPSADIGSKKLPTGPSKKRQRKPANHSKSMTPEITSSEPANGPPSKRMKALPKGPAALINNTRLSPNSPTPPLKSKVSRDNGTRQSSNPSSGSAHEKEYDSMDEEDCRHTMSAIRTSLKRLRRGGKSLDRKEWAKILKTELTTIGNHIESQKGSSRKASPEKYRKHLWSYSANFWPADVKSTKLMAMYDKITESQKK

Chain of Protein translocase subunit SecA (Escherichia coli (strain K12)) (P10408 whole entry): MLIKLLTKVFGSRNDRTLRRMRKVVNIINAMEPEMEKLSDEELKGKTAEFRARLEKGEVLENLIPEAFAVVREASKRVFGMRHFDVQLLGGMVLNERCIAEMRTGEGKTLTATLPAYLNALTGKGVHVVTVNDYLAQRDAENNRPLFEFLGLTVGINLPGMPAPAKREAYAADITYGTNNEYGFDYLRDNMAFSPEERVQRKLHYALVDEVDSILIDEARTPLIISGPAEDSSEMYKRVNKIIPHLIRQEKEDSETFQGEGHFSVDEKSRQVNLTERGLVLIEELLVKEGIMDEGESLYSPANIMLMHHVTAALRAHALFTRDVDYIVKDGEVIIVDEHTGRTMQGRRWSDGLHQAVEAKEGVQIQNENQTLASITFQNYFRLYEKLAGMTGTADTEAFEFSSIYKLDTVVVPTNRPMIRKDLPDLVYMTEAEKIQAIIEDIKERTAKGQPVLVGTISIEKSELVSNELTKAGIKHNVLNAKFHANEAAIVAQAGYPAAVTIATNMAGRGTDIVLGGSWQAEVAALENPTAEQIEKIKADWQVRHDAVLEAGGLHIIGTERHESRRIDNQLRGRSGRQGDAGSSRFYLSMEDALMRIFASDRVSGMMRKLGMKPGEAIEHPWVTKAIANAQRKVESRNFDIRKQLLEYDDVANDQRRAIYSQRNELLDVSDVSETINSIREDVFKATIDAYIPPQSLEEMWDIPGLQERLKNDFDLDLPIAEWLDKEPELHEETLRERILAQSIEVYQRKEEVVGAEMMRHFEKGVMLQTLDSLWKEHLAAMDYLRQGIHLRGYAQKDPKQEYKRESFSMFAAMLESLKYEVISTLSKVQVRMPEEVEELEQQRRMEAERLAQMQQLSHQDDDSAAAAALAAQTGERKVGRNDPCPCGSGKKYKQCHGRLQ
Chain of Sialic acid-binding Ig-like lectin 9 (Homo sapiens) (Q9Y336 whole entry): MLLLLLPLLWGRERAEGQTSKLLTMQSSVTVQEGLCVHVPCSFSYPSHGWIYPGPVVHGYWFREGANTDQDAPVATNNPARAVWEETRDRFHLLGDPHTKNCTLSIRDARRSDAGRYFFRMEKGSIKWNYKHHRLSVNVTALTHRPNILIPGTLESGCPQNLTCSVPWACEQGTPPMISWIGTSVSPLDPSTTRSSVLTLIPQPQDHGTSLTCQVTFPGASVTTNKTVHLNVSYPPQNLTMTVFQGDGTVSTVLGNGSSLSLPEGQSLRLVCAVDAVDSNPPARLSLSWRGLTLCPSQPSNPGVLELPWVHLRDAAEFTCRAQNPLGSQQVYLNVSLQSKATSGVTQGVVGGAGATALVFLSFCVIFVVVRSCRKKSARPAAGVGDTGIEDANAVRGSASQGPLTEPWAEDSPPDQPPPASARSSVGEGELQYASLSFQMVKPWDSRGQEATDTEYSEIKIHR

Row | Compound | Percent Effect [1] [%] | Percent Effect [2] [%] | Percent Effect [3] [%] | Percent Effect [4] [%] | Percent Effect (Trypanosoma cruzi) [%] | Percent Effect [5] [%] | Percent Effect [6] [%] | Percent Effect (Homo sapiens) [%] | Percent Effect [7] [%] | Percent Effect [8] [%] | Percent Effect [9] [%]
1 | CN(C)c1ncccc1CNC(=O)N1CCCC1c1ccsc1 (stereo not given) | -9.33 | 18.2 | -4.46 | 4.94 | -2.43 | 0.712 | 2.2 | 1.32 | 5.83 | 14.6 | -6.19
2 | Cc1nc(C)n(C2CCCN(C(=O)c3cnc[nH]3)C2)n1 (stereo not given) | -4.48 | -2.7 | -9.26 | 8.79 | -4.43 | 2 | -2.7 | 0.378 | -5.42 | 1.24 | 6.8
3 | O=C(NCC(F)(F)F)C1CSCN1S(=O)(=O)c1ccc(F)cc1 (stereo not given) | -4.1 | 16.5 | 4.27 | -0.453 | 1.33 | -4.95 | 16.5 | 7.19 | 13.5 | 30.4 | -28
4 | Cc1nccc([C@@H]2C[C@@H]3CCN(S(C)(=O)=O)C[C@H]3O2)n1 | -4.82 | 8.11 | -5.02 | 10.6 | 7.14 | -0.744 | 7.64 | 6.16 | 8.6 | 13.6 | -3.19
5 | Cc1cnc(CN(C)C2CCN(CC(=O)Nc3c(C)n[nH]c3C)C2)o1 (stereo not given) | 3.19 | 20.2 | 14.2 | -1.23 | -9.54 | 6.84 | 6.63 | 33.5 | 5.42 | 8.86 | -4.79
6 | Cc1nc(CN2CCC(C(=O)O)(n3ccc(-c4ccco4)n3)CC2)co1 | -6.11 | 8.22 | -0.438 | 4.25 | 0 | -0.399 | 12.9 | 23.4 | 1.04 | 3.7 | -0.0478
7 | O=C(CCc1cc(O)no1)N1CCCC(COc2ccc(F)cc2)C1 (stereo not given) | -4.75 | 20.8 | -16.4 | 26.7 | 3.6 | 0.442 | 14 | -9.73 | 5.26 | 10.3 | -11.2
8 | Cc1nn(C)c(N(C)C)c1CNCc1ccccc1Cn1cncn1 | -6.25 | 6.33 | -0.0601 | 1.64 | -1.33 | 0.215 | 6.52 | 3.54 | 3.12 | -5.06 | -11.2
9 | CCn1nnc2c1C(COC)CN(C(=O)Cc1cccs1)C2 (stereo not given) | -0.417 | 5.41 | -1.12 | -5.98 | -2.93 | -2.5 | 17.8 | -0.944 | 6.93 | 8.54 | 5.86
10 | O=C(CN1C=Nc2ccccc2S1(=O)=O)NCCc1cccs1 | -6.39 | 13.2 | -6.07 | 5.67 | 3.08 | 5.04 | 9.56 | 5.08 | 8.37 | 25.9 | -10.2
